Test results as given in the supplement of paper PMC9023506.
Counter-ions that a name gives are not always drawn.

System: Danio rerio larvae (5 dpf)
Experiment: excitability to 1-s acoustic pulses, difference vs DMSO (percentage points (treated minus DMSO)); higher = more of the behaviour than the DMSO vehicle control
Details: 10 µM; exposure time: 3 h pre-incubation + 3 h imaging
Procedure: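 5-dpf wild-type zebrafish larvae were imaged in 96-well plates. They were treated with 190 Tocris FDA-approved drugs at 10 µM (1 µl/ml DMSO) for 3 h before and 3 h during imaging at 28.5 °C, 48 larvae per drug. Automated image analysis gave % time moving and optomotor responses. Values are drug group mean minus DMSO vehicle mean (n=844), in percentage points, for 10 behaviours.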

Structure (SMILES) | excitability to 1-s acoustic pulses
NC(=O)c1ncn([C@@H]2O[C@H](CO)[C@@H](O)[C@H]2O)n1 [Ribavirin] | -0.206
COc1cc2nc(N3CCN(C(=O)c4ccco4)CC3)nc(N)c2cc1OC [Prazosin hydrochloride] | 13.5
O=C(O)c1cc(/N=N/c2ccc(S(=O)(=O)Nc3ccccn3)cc2)ccc1O [Sulfasalazine] | -0.736
Cc1cccc(C)c1OCC(C)N (stereo not given) [Mexiletine hydrochloride] | 1.36
COc1cc(Nc2c(C#N)cnc3cc(OCCCN4CCN(C)CC4)c(OC)cc23)c(Cl)cc1Cl [Bosutinib] | 6.48
C[C@@H]1C[C@H]2[C@@H]3CCC4=CC(=O)C=C[C@]4(C)[C@@]3(F)[C@@H](O)C[C@]2(C)[C@@]1(O)C(=O)CO [Dexamethasone] | -5.75
CC(=O)O[C@H]1C(=O)[C@@]2(C)[C@H]([C@H](OC(=O)c3ccccc3)[C@]3(O)C[C@H](OC(=O)[C@H](O)[C@@H](NC(=O)c4ccccc4)c4ccccc4)C(C)=C1C3(C)C)[C@]1(OC(C)=O)CO[C@@H]1C[C@@H]2O [Taxol] | -0.779
COc1c(C)c2c(c(O)c1C/C=C(\C)CCC(=O)OCCN1CCOCC1)C(=O)OC2 [Mycophenolate mofetil] | 0.817
CCOC(=O)c1ncn2c1CN(C)C(=O)c1cc(F)ccc1-2 [Flumazenil] | 2.56
CCCCC(=O)N(Cc1ccc(-c2ccccc2-c2nnn[nH]2)cc1)[C@H](C(=O)O)C(C)C [Valsartan] | -1.54
Cc1ccc(O)c([C@H](CCN(C(C)C)C(C)C)c2ccccc2)c1 [Tolterodine L-tartrate] | 7.2
Cc1ccccc1C(=O)Nc1ccc(C(=O)N2CCCC(O)c3cc(Cl)ccc32)c(C)c1 (stereo not given) [Tolvaptan] | 6.31
CC(C)Nc1cccnc1N1CCN(C(=O)c2cc3cc(NS(C)(=O)=O)ccc3[nH]2)CC1 [Delavirdine mesylate] | 0.884
OC(CNCC(O)C1CCc2cc(F)ccc2O1)C1CCc2cc(F)ccc2O1 (stereo not given) [Nebivolol hydrochloride] | 15.9
CCCN(CCc1cccs1)[C@H]1CCc2c(O)cccc2C1 [Rotigotine hydrochloride] | 31.3
CC(=O)NC[C@H]1CN(c2ccc(N3CCOCC3)c(F)c2)C(=O)O1 [Linezolid] | 7.52
CC(C)(C(=O)O)c1ccc(C(O)CCCN2CCC(C(O)(c3ccccc3)c3ccccc3)CC2)cc1 (stereo not given) [Fexofenadine hydrochloride] | -6.48
CCOC(=O)C1=C(COCCN)NC(C)=C(C(=O)OC)C1c1ccccc1Cl (stereo not given) [Amlodipine besylate] | -1.57
COc1cc2nccc(Oc3ccc(NC(=O)C4(C(=O)Nc5ccc(F)cc5)CC4)cc3)c2cc1OC | 17.1
Brc1c(NC2=NCCN2)ccc2nccnc12 | 7.01

Structure (SMILES) | excitability to 1-s acoustic pulses
Cc1ccsc1C(=CCCN1CCC[C@@H](C(=O)O)C1)c1sccc1C [Tiagabine hydrochloride] | -9.16
CCc1nc(N)nc(N)c1-c1ccc(Cl)cc1 [Pyrimethamine] | 6.41
COc1ccccc1OCC(O)CN1CCN(CC(=O)Nc2c(C)cccc2C)CC1 (stereo not given) [Ranolazine dihydrochloride] | 1.94
NS(=O)(=O)Cc1noc2ccccc12 [Zonisamide] | 2.79
C[C@@H](O[C@H]1OCCN(Cc2n[nH]c(=O)[nH]2)[C@H]1c1ccc(F)cc1)c1cc(C(F)(F)F)cc(C(F)(F)F)c1 [Aprepitant] | 8.09
COc1cc2nc(N3CCN(C(=O)C4COc5ccccc5O4)CC3)nc(N)c2cc1OC (stereo not given) [Doxazosin mesylate] | 20.8
CC1=Nc2ccc(Cl)cc2S(=O)(=O)N1 [Diazoxide] | 0.689
Cc1nc(-c2ccc(OCC(C)C)c(C#N)c2)sc1C(=O)O [Febuxostat] | -0.372
O=C(NCC1CCCCN1)c1cc(OCC(F)(F)F)ccc1OCC(F)(F)F (stereo not given) [Flecainide acetate] | 5.58
Cc1cccc(CN2CCN(C(c3ccccc3)c3ccc(Cl)cc3)CC2)c1 (stereo not given) [Meclizine dihydrochloride] | 9.5
CC(=O)Nc1ccc(O)cc1 [Acetaminophen] | -2.54
Cc1ccc(-c2cc(C(F)(F)F)nn2-c2ccc(S(N)(=O)=O)cc2)cc1 [Celecoxib] | 6.46
CCOc1ccccc1OCCN[C@H](C)Cc1ccc(OC)c(S(N)(=O)=O)c1 [Tamsulosin hydrochloride] | 14.9
CCc1ccc(CCOc2ccc(CC3SC(=O)NC3=O)cc2)nc1 (stereo not given) [Pioglitazone hydrochloride] | 6.94
Cc1nc(Nc2ncc(C(=O)Nc3c(C)cccc3Cl)s2)cc(N2CCN(CCO)CC2)n1 [Dasatinib] | 16.9
CCCN(CCC)S(=O)(=O)c1ccc(C(=O)O)cc1 [Probenecid] | 4.8
Nc1nc(F)nc2c1ncn2[C@@H]1O[C@H](CO)[C@@H](O)[C@@H]1O [Fludarabine] | 3.42
COC(c1ccccc1)(c1ccccc1)[C@H](Oc1nc(C)cc(C)n1)C(=O)O [Ambrisentan] | -1.87
O=C(O[C@@H]1C[C@@H]2C[C@H]3C[C@H](C1)N2CC3=O)c1c[nH]c2ccccc12 [Dolasetron mesylate] | 9.61
COc1ccccc1OCCNCC(O)COc1cccc2[nH]c3ccccc3c12 (stereo not given) [Carvedilol] | 21
